Screening data (PubChem BioAssay)
GCN5L2 inh-1: GCN5L2 (KAT2A) acetyltransferase inhibition | hit rate 0.21% among 390,000 | AID 504327 | Potency, µM (doses to about 58.9 µM), for the others: at the highest dose activity change, negative = inhibition, hits mostly inhibitors | GCN5L2 HAT assay, ThioGlo1 CoA-SH fluorescence | Q92830; note: potency is the fitted concentration of half-maximal effect; % is set by controls: 0 for no effect and ±100 for the full control effect
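Titration-based screen in which CoA formation is detected via maleimide probe ThioGlo1 (50uM) turning fluorescent on thiol reaction; substrates H3(1-25) 75uM and acetyl-CoA 70uM, GCN5L2 20nM, 20 min incubation at room temperature.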
ERG-DNA inh: ERG Ets/DNA interaction inhibition. P11308. fluorescence polarization, His-ERG Ets domain / labelled DNA. Potency, µM (titrated, usually from 76.9 µM), without a hit: top-dose FP activity, negative = inhibition, usual class: inhibitors. hit rate 0.028% among 370,000; active = well fitted inhibition curve with a large enough effect in the polarisation, with a control signal flat; inconclusive = small, poorly fitted or top-dose-only effect, or effect the other way, or a change in a side signal; inactive = no such curve, though single readings can be large or run the other way; the % refers to the polarisation;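 note: polarization taken with two DNA probes labelled with fluorescein and Texas red; potency is the fitted concentration of half-maximal effect; % of control where 0% means no effect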
Target sequence (P11308 whole entry, looked up, the tested form may be a part): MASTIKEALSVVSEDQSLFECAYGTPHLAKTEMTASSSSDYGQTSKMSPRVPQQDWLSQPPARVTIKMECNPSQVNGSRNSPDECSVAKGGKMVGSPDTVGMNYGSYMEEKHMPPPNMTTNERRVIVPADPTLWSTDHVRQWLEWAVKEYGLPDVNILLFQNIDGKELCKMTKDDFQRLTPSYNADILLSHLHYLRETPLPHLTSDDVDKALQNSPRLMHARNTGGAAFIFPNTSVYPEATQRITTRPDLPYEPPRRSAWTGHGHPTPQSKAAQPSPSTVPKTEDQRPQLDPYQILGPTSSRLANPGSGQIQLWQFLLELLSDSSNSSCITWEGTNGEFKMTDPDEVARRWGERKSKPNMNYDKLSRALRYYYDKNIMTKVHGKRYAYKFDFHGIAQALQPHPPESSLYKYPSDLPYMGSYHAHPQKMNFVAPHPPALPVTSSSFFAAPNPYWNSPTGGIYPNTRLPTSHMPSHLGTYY
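His-tagged ERG Ets domain (1 uM in the protein solution; 300mM KCl, 50mM Tris-HCl, 1mM EDTA, 1mM DTT, pH 7.5) received compound, then a probe mix of 5 nM fluorescein-DNA and 100nM Texas-615-DNA. Fluorescence polarization was read for both dyes.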
WRN helicase inh-1: inhibitors of human WRN helicase | Q14191 | WRN helicase unwinding, fluorescent forked duplex, kinetic | Potency, µM (top dose mostly 114 µM), for inactives: at the top dose activity change, negative = inhibition, most hits filed as inhibitors | hit rate 0.46% among 360,000; note: potency is the fitted concentration of half-maximal effect; % is set by controls: 0 for no effect and ±100 for the full control effect; nearly all actives have a fitted effect of over 55% in size
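Fluorescence dequenching readout, ex 525 nm/em 598 nm, kinetic mode: forked duplex DNA (100 nM final) with adjacent fluorophore and quencher unwound by WRN (20 nM final) with 2 mM ATP. Compound preincubation 15 min, room temperature.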
BLM helicase inh-1: Bloom syndrome helicase (human) inhibition; recombinant BLM DNA unwinding, fluorescence dequenching; Potency, µM (series often up to 56.1 µM), for the others: top-dose activity change, negative = inhibition, actives largely listed as inhibitors; hit rate 0.2% among 350,000; AID 2528;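 note: potency is the fitted concentration of half-maximal effect; plate controls were vehicle for no effect and no enzyme for full effect; nearly all actives have a fitted effect of over 35% in size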
RECQ1 helicase: inhibitors of human RECQ1 DNA helicase; P46063; RECQ1 DNA unwinding, red fluorescence kinetic read; Potency, µM (highest dose often 57.3 µM), for the others: top-dose activity, negative = inhibition, most hits filed as inhibitors; hit rate 0.54% among 240,000; AID 2549;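 note: potency is the fitted concentration of half-maximal effect; plate controls were vehicle for no effect and no enzyme for full effect; nearly all actives have a fitted effect of over 30% in size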
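50 nM RECQ1T1 preincubated 15 min with compound in Tris pH 8.0 buffer with MgCl2, DTT, Tween-20 and 2.5 ug/ml poly(dI-dC); started with 200 nM TAMRA/BHQ-2 forked duplex and 2 mM ATP. Unwinding read as fluorescence (525/598 nm), two reads 2 h apart.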
APEX1 inh: blocks human APE1 abasic DNA cleavage. recombinant APE1, TAMRA/BHQ-2 abasic DNA cleavage fluorescence. P27695. hit rate 0.35% among 350,000. Potency, µM (titrated, usually from 65.8 µM), inactives show at the top dose activity change, negative = inhibition, most hits filed as inhibitors. AID 2517;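 note: potency is the fitted concentration of half-maximal effect; plate controls were vehicle for no effect and reference inhibitor for full effect; nearly all actives have a fitted effect of over 55% in size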
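Incision of a quenched TAMRA/BHQ-2 THF abasic-site duplex (50 nM) by 0.75 nM APE1, after 15 min compound preincubation, measured as fluorescence increase over three 60 s reads. Values normalized to buffer, DMSO and NSC13755 control wells.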
GCN5L2 inh-2: human KAT2A HAT inhibition, hit confirmation; shares compounds with GCN5L2 inh-1; GCN5L2 HAT, ThioGlo1 CoA fluorescence, 20 min; Potency, µM, usual class: inhibitors; hit rate 70% among 140; AID 588347
WRN helicase inh-2: confirmation of human WRN helicase inhibitors. Potency, µM (top dose mostly 57.1 µM), without a hit: top-dose activity, negative = inhibition, hits mostly inhibitors. hit rate 63% among 610. WRN helicase DNA unwinding, fluorescence kinetic. AID 720497. shares compounds with WRN helicase inh-1; note: potency is the fitted concentration of half-maximal effect; nearly all actives have a fitted effect of over 65% in size
TO displacement: DNA binding via thiazole orange displacement; thiazole orange DNA binding displacement, fluorescence; AID 720499; shares compounds with WRN helicase inh-1; Potency, µM (top dose mostly 57.1 µM), for inactives: at the top dose activity change, negative = inhibition, hits mostly inhibitors; hit rate 10% among 610;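 note: drop in dye fluorescence marks compound binding to DNA; potency is the fitted concentration of half-maximal effect; % is set by controls: 0 for no effect and ±100 for the full control effect; nearly all actives have a fitted effect of over 60% in size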
BLM helicase inh-2: BLM helicase inhibition, WRN selectivity check | shares compounds with WRN helicase inh-1 | Recombinant BLM helicase DNA unwinding, red fluorescence | Potency, µM (doses to about 57.1 µM), without a hit: at the top dose activity change, negative = inhibition, usual class: inhibitors | hit rate 60% among 610 | AID 720503; note: potency is the fitted concentration of half-maximal effect; nearly all actives have a fitted effect of over 60% in size
* hit, by the source's call; i = inactive; u = inconclusive; x = no result given; [ ] = dose if it differs, or a comment. Sampled rows, rich in hits. Any-hit rate of the full collection: about 0.88%. Unless noted, calls come from the whole dose curve; as a rule, active = well fitted curve in the direction sought with a large enough effect; inconclusive = small, poorly fitted or top-dose-only effect, or another doubt; inactive = no such curve, though single readings can be large; an effect the other way counts as inactive or inconclusive.

SMILES	GCN5L2 inh-1	ERG-DNA inh	WRN helicase inh-1	BLM helicase inh-1	RECQ1 helicase	APEX1 inh	WRN helicase inh-2	TO displacement	BLM helicase inh-2	others
Cc1n[nH]c(=S)n(NC(=O)/C=C/C(=O)Nn2c(=S)[nH]nc(C)c2=O)c1=O	-2%	0%	18µM*	-7%	-20%	7.9µM*	u	-15%	22µM*
Cc1cc(Cl)c(OCCOCCN2CCCCC2)c(Br)c1	-4%	1%	u	-3%	i	-5%	-2%	-2%	-15%
N#Cc1c(C(=O)c2cccs2)no[n+]1[O-]	x	x	x	x	x	x	22µM*	-8%	24µM*
COC(=O)CCCC1=CC2=CC(=O)C(C)(OC(=O)c3cccs3)C(=O)C2=CN1Cc1ccc2c(c1)OCO2 (centres undefined)	5%	-18%	-7%[11.6 µM]	-20%[12.4 µM]	-22%	-2%[12.4 µM]	x	x	x
CCc1ccc(-n2c(SCC(=O)N3CCC(C(=O)O)CC3)nnc2-c2ccncc2)cc1	-3%	-3%	0%	0%	i	0%	x	x	x
COc1ccc(OC)c(/C=N/Nc2nc(C)cc(=O)[nH]2)c1	-19%	u	89µM*	-1%	x	-15%	-13%	-4%	-20%
COCCN(C(=O)COC(=O)c1cc2c(s1)CCC2)c1c(N)n(Cc2ccccc2)c(=O)[nH]c1=O	u	x	8.9µM*	x	x	0.75µM*	2.2µM*	u	0.43µM*	GCN5L2 inh-2=11*
CCCn1c(C)nc2c(c1=O)c1nc3ccccc3nc1n2CCC1=CCCCC1	-7%	-2%	-10%	-3%	i	-2%	x	x	x
CN(C)CCO[C@](C)(c1ccccc1)c1ccccn1	9%[21.4 µM]	x	x	3%[21.4 µM]	-5%[25.9 µM]	3%[21 µM]	x	x	x
COc1ccc(Cn2nnnc2C(c2cccs2)N2CCN(c3ccccc3)CC2)cc1 (centres undefined)	-7%	-2%	-9%	-11%	-16%	-3%	x	x	x
COc1cc(/C=C2\SC(=S)N(NC(=O)c3ccc(O)c(OC)c3)C2=O)ccc1O	u	140%	40µM*	-14%	x	1%	19µM*	-1%	19µM*
CC1=NOC(=O)/C1=C\c1ccc(-c2cccc(Cl)c2)o1	u	-3%	13µM*	-15%	u	u	u	-12%	7.6µM*	GCN5L2 inh-2=u
CCCOc1ccc(/C=C2/C(=O)ON=C2C)cc1OCC	2%	7%	-7%	-4%	x	19%	x	x	x
O=c1cc(-c2ccc(O)cc2)oc2c1ccc1ccccc12	0%	2%	-30%	x	x	0%	x	x	x
CCN(CC)Cc1cc(Nc2c3ccccc3nc3c4ccccc4n(C)c23)cc(CN(CC)CC)c1O	x	x	u	x	x	x	17µM*	38µM*	-19%
C#CCOc1ccc(/C=C2/C(=O)ON=C2C)cc1Br	-5%	19%	u	-3%	x	-2%	-20%	-7%	u
COc1ccc(CC(=O)n2[nH]c(=O)ccc2=O)cc1OC	u	-3%	22µM*	2%	-5%	u	x	x	x	GCN5L2 inh-2=36*
CCC(=O)/C=C1/Sc2ccccc2N1CC	-11%	0%	-15%	7%	i	-6%	x	x	x
Cc1ccccc1CN1c2ccccc2-c2nc(SCC(=O)Nc3cc(F)ccc3F)ncc2S1(=O)=O	-5%	4%	x	-5%	x	x	x	x	x
COc1ccc(/C=C2/C(=O)ON=C2C)cc1Cl	2%	17%	u	-5%	x	17%	-8%	-7%	3%
Cc1nc(-c2cccc(F)c2)sc1CCNC(=O)Cc1ccc(F)cc1	-21%	7%	x	-4%	x	x	x	x	x
CCC(C)Sc1ccc(-c2nc3ccc(C)cn3c2NC2CCCCC2)cc1 (centres undefined)	20µM*	-12%	3%	x	x	3%	x	x	x	GCN5L2 inh-2=u
O=C(COC(=O)c1ccc([N+](=O)[O-])s1)Nc1ccc(Cl)cn1	-4%	-4%	-9%	-18%	-13%	13%	x	x	x
O=C1NC[C@H](CCCCN2CCN(Cc3ccccc3)C(=O)C2=O)N(CC2CCCCC2)C1=O	x	x	11%	x	x	x	x	x	x
COc1ccc(C2Nc3ccccc3C(=O)N2Cc2ccco2)cc1COc1ccc(N)cc1 (centres undefined)	x	x	x	x	x	x	11µM*	u	3µM*
C=CCOC(=O)c1cc(-c2ccc(/C=C3\C(=O)NC(=O)C(C#N)=C3C)o2)ccc1Cl	25µM*	4%	11µM*	u	u	u	15µM*	u	6.8µM*	GCN5L2 inh-2=5.1*
CC1=NN(c2ccc(C(=O)O)cc2)C(=O)/C1=C\c1ccc(OC(=O)c2cccs2)cc1	u	10%	5.3µM*	-4%	-5%	u	17µM*	-7%	u
